Source: the OligoGym collection

Target: MPHOSPH9
Assay: pooled miR-30 sensor sort-seq; sequence = guide strand
Details: shRNA
Further: reference of the scale not given here.

Sequence | sensor-assay potency score (higher = more potent)
TATTTGTTTAGAAACAAGCTGC | 0.128
TTACAATGTAGAACAAGTCTAT | 0.128
TAACGTAGGATCTAGAGTCAGG | -0.553
TTTATCAACAAGCTTGTTGATG | -0.498
TTGCTTGTGAAAATGAGTCTAT | -0.111
TTAAAGACACATGACACTCTTC | 0.499
TTTGGTGACACATCTGTGGAAG | -0.32
TTGTTGATGAACTTCCAGGTGA | -0.421
TTCATCTACAGTGTTGACCGAG | 0.377
TTGAGCTTCTTTATCATCTGAG | 0.656
TTGTTTAGAAACAAGCTGCTTC | 0.601
TAGATCTTGAACCTCCATCTTC | -0.263

Target: MPST
Assay: as above
Details: shRNA

Sequence | sensor-assay potency score (higher = more potent)
TTCTCCTTGATGTCCTCGTAGG | -1.08
TAGGTCTTGATGAAGGCGGGGT | 0.122
TACCACTCCACCCAGGAGCCAT | -1.23
TGAAGAAACACTCTCTTGGTGA | -0.0211
TTCTCCTGGAACAGATGGCGGA | -0.871
TTGAGTGAAGAAACACTCTCTT | 0.653
TTGATGTCCTCGTAGGTCTTGA | -0.443
TCGATGTCGAAGAAAGCGGCGC | -0.934
TCGTAGGTCTTGATGAAGGCGG | -0.615
TGAGTGAAGAAACACTCTCTTG | -1.53
TCGTAGATCACGACGTGGGTGG | -0.279
TTAGACAGGTCCACTTTCTTCT | 0.441

Target: MPZL1
Assay: as above
Details: shRNA

Sequence | sensor-assay potency score (higher = more potent)
TACACCACAGACTCTGACTTGT | 0.413
TTTGACATCACAGATATAGGTG | 0.376
TATTCTCTTAATTCTTTCGGAT | -0.74
TTTTTCTACGACATAGAGCCTA | -0.173
TTGACATCACAGATATAGGTGC | 0.0652
TTGTGTACCATTTGCCACGAAG | -1.44
TTTTCTATGTTGATTGATGCAT | -0.358
TTTTCTACGACATAGAGCCTAA | -0.79
TAACTGTGCATATATGACTGGG | -0.763
ATATTTTCTATGTTGATTGATG | -0.933
TTTCTATGTTGATTGATGCATC | -0.949
TATTTATACATATCCTTTGTAC | -0.807
